bovine MsrA act – bovine MsrA enzyme activators, primary screen, biochemical, absorbance, HTS; purified bovine MsrA, absorbance read-out; activation, % at 10.6 µM; 0.3% of 360,000 active; AID 602163, 2012; in the data active = activation above about 7.5%;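 also: 0% = vehicle and 100% = reference activator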
GC-B act – human GC-B receptor activators, primary screen, HEK293 GC-B cells, cGMP TR-FRET, EC30 CNP. 0% at EC30 CNP, 100% saturating CNP. activation, % at 10 µM. 0.11% of 370,000 active;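 active = activation at 10 µM reaching about 35% in either raw or pattern-adjusted values, limit read from the data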
m5-HT2A agonist – mouse Htr2a agonists via beta-arrestin recruitment, primary screen, cell-based, luminescence | 0.66% of 360,000 active | activation, % at 7.6 µM | AID 624169, 2012 | CHO-K1 mHTR2A beta-arrestin complementation; percent of 30 µM serotonin response | 5-hydroxytryptamine receptor 2A (Mus musculus), P35363;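 active = activation above a run cutoff, the mean activation of all tested compounds plus 3 SD, cut at about 14% in these data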;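 also: 0% = plate median of compound wells and 100% = 30 µM serotonin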
MsrA inh – bovine MsrA enzyme inhibitors, primary screen, biochemical, absorbance, HTS; Methionine sulfoxide reductase A (Bos taurus); 0.75% of 360,000 active; inhibition, % at 15.5 µM; purified bovine MsrA, absorbance read-out;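 also: 0% = vehicle wells with enzyme and 100% = reference inhibitor wells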
NPR1 activator – GC-A stimulated cGMP production enhancers – HEK293 GC-A cells, cGMP TR-FRET, EC30 ANP, primary screen; 0.14% of 370,000 active; 0% at EC30 ANP, 100% saturating ANP; AID 1671463, 2021; Atrial natriuretic peptide receptor 1 (Homo sapiens), P16066; activation, % at 10 µM; in the data active = activation above about 40%
MsrA activ conf – bovine MsrA activators, retest, confirmation, biochemical, absorbance, HTS | shares compounds with bovine MsrA act | purified bovine MsrA, absorbance read-out | activation, % at 10.6 µM | 12% of 1,000 active | AID 602270, 2012; in the data active = activation above about 4%;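 also: enzyme coupled to thioredoxin and thioredoxin reductase with NADPH; 0% = vehicle wells and 100% = reference activator wells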
MOR ag counter – OPRM1 agonists via beta-arrestin recruitment, confirmation, counter-screen for mouse HTR2A agonist project, cell-based, luminescence, single concentration | shares compounds with m5-HT2A agonist | U2OS OPRM1 beta-arrestin PathHunter; DMSO 0%, DAMGO 9.3 µM 100% | activation, % at 9.3 µM | 5.3% of 2,300 active;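 active = mean activation above the mean of DMSO-only wells plus 3 SD, cut at about 0.5% in these data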
m5-HT2A ag conf – mouse HTR2A agonists, beta-arrestin recruitment, confirmation, cell-based, luminescence, CHO-K1 PathHunter, triplicate; shares compounds with m5-HT2A agonist; 19% of 2,300 active; DMSO 0%, 30 µM serotonin 100%; activation, % at 7.6 µM; AID 624381, 2012;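 active = mean activation across triplicates above the hit threshold derived in the original primary screen, cut at about 15% in these data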
MsrA conf – bovine MsrA inhibitors, retest, confirmation, biochemical, absorbance, HTS. 41% of 2,300 active. inhibition, % at 15.5 µM. shares compounds with MsrA inh. purified bovine MsrA, absorbance read-out;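 also: coupled to thioredoxin reductase with NADPH and selenocystamine and DMSO as substrate; 0% = vehicle only and 100% = full effect of reference inhibitor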
* marks the source's active call; other numbers are inactive results; / = no result shown. Hits are enriched below; roughly 1.8% of the tested compounds scored in any of these assays. Rule as the data show it, unless noted: active = inhibition above about 4.5%; inactive = the rest.

SMILES	bovine MsrA act	GC-B act	m5-HT2A agonist	MsrA inh	NPR1 activator	MsrA activ conf	others
CCCC1CCC2(CC1)CCC2OC(=S)Nc1ccc(Cl)cc1 (stereo not given)	/	-1.1	/	/	0.1	/
COc1ccc2c(c1)CNC2CS(=O)(=O)NC1CCCC1 (stereo not given)	/	0.0	/	/	1.6	/
O=C(CCc1ccccc1)N[C@H]1/C(=N/O)CCC[C@]12C(=O)N(Cc1ccccc1)c1ccccc12	/	-17.1	/	/	-16.0	/
COc1ccc(CN(C)S(=O)(=O)c2nnc(NC(=O)c3cccc(OC)c3)s2)cc1	-4.3	-1.6	1.6	1.5	4.6	/
CC(C)NS(=O)(=O)c1ccc(NC(=O)C(C)Oc2ccc(C(=O)c3ccccc3)cc2)cc1 (stereo not given)	8.5*	-0.5	0.8	-1.4	-2.9	-3.6
COc1ccccc1CCn1cnc(-c2ccc(F)cc2)c1C(C)C	/	-3.0	/	-0.6	0.5	/
Cc1ccc(CC2C(=O)N(c3ncccn3)C(=O)C2C)cc1 (stereo not given)	20.3*	6.3	1.2	0.1	1.7	2.4
Cc1cc(C(=O)O)ccc1-c1ccc(/C=N/n2cnnc2)o1	8.4*	2.0	0.8	9.2*	-3.1	-6.2	MsrA conf=6.5*
CCOc1ccc(-n2c(SCc3nc(-c4cccs4)no3)nnc2-c2ccncc2)cc1	-0.3	-2.4	29.4*	-0.9	-4.3	/	MOR ag counter=-0.6;m5-HT2A ag conf=-4.0
CCCN(C(=O)c1cn(CCC)c2ccccc12)c1ccc(Oc2cccnc2)cc1	/	-5.0	/	0.5	-6.1	/
COc1ccc2ccccc2c1/C=N/NC(=O)c1cccc(C)c1	9.4*	-5.6	-3.2	1.9	-5.1	-0.6
O=C1C(Cl)=C(Nc2ccc(O)cc2)C(=O)c2ccccc21	9.2*	-13.2	2.4	17.4*	-17.4	7.0*	MsrA conf=12.0*
CCOC(=O)C1=C(C)OC(N)=C(C#N)C1c1ccsc1 (stereo not given)	0.6	-2.2	-3.0	/	-3.7	/
CCCCNC(=O)CN(Cc1ccco1)S(=O)(=O)c1ccc(C(C)=O)cc1	10.5*	-4.0	5.2	0.0	0.9	-2.1
CCOc1cc(/C=C\c2nc(O)c([N+](=O)[O-])c(=O)[nH]2)ccc1OC(C)CC (stereo not given)	-2.3	1.7	4.9	1.2	-2.9	/
O=C(c1ccco1)N1CCN(CCCCOc2ccc(F)cc2)CC1	9.4*	7.2	18.6*	-1.0	3.1	-2.4	MOR ag counter=-0.5;m5-HT2A ag conf=63.1*
Fc1ccc(-c2csc(=S)[nH]2)cc1	8.0*	1.9	1.3	2.0	2.0	1.3
O=C(N1CCOCC1)N1CCN(C(=O)N(c2ccccc2)c2ccccc2)CC1	7.9*	1.9	1.1	2.4	1.7	-1.6
CCN(CC)c1ccc(/C=N/N(c2ccccc2)c2ccccc2)c(O)c1	-0.7	-2.3	-3.7	-0.6	-0.4	/
Cc1ccc(-c2ccnc(=S)[nH]2)cc1	9.4*	-1.0	15.1*	-0.4	-2.6	6.2*	MOR ag counter=-0.7;m5-HT2A ag conf=0.7
CCn1ccnc1CNC(=O)C1CCC(=O)N(Cc2cccc(C(F)(F)F)c2)C1 (stereo not given)	-2.3	1.0	5.7	-0.4	1.7	/
COc1ccc(/C=N/NC2=NS(=O)(=O)c3ccccc32)cc1OC(C)=O	14.7*	-0.4	-4.5	5.4*	-2.2	-4.1	MsrA conf=3.8
Nn1c(SCc2ccc(Br)cc2)nnc1-c1n[nH]c2c1CCC2	/	-15.1	/	/	-4.5	/
O=C(COC(=O)c1ccc([N+](=O)[O-])s1)c1ccc[nH]1	26.7*	-1.3	1.4	1.4	2.1	9.5*
COc1cccc(NC(=O)C2CCCN2C(=O)NCc2ccccc2)c1 (stereo not given)	/	-6.0	/	/	3.6	/
SMILES	bovine MsrA act	GC-B act	m5-HT2A agonist	MsrA inh	NPR1 activator	MsrA activ conf	others
CC(=O)c1ccc(NC(=O)c2ccc([N+](=O)[O-])o2)cc1	9.1*	-2.5	1.7	10.8*	-9.3	2.3	MsrA conf=5.7*
CCN(Cc1cn(Cc2ccccc2)nn1)S(=O)(=O)c1ccccc1Br	/	5.2	/	/	0.6	/
O=C(CSc1nnc(CNC(=O)c2ccccc2)o1)Nc1nccs1	-2.5	1.3	-4.1	-0.5	3.9	/
CCc1nnc(N/N=C/c2ccc(O)c(OC)c2)n1N	4.5	-1.8	1.7	0.3	-3.3	/
COc1cccc(-c2cc3nc(NCCN4CCCC4)n(C)c(=O)c3s2)c1	12.5*	-2.3	-5.4	1.8	-2.9	0.5
O=C(N/N=C/c1ccc[nH]1)c1ccccc1O	-5.3	-6.6	-0.2	4.3	1.5	/
COc1ccc(Nc2ccc(C(F)(F)F)cc2[N+](=O)[O-])cn1	13.4*	1.0	-1.7	23.6*	3.2	0.9	MsrA conf=18.2*
O=C(NC1CCCCN(Cc2cccc(C(F)(F)F)c2)C1=O)c1ccc(COc2ccccc2)cc1 (stereo not given)	/	0.2	/	/	4.9	/
O=C(C1CCCN1S(=O)(=O)c1ccc(F)cc1)N1CCc2ccccc2C1 (stereo not given)	/	-2.7	/	/	-2.7	/
COc1ccc(N2CC(NC(=O)c3ccc4ccccc4c3)CC2=O)cc1OC (stereo not given)	10.9*	-9.2	-0.8	-0.7	-1.0	-0.9
COC(=O)C[C@@H]1CC[C@@H]2[C@@H](COc3ccc(NC(=O)Nc4cccc(Cl)c4)cc3C(=O)N2C)O1	/	11.0	/	/	2.5	/
COCCN1C(=O)C2=C(C1=O)C1N(C)c3ccccc3[C@@]13C[C@@H](CO)N(C(C)=O)C3=N2 (stereo not given in full)	/	-0.1	/	/	2.7	/
Nc1ncnc2[nH]c(=S)[nH]c12	10.8*	1.6	17.3*	0.0	2.6	0.8	MOR ag counter=-0.4;m5-HT2A ag conf=-0.1
Cc1ccc(NC(=S)NCCCN2CCOCC2)cc1C	-2.6	3.5	-3.7	-0.8	3.6	/
O=C(C1CCN(S(=O)(=O)c2ccccc2F)CC1)N1CCc2ccccc21	8.8*	-3.4	1.9	-1.7	-1.1	-1.3
O=C(O)CSc1cc(NS(=O)(=O)c2ccc(Cl)cc2)c2ccccc2c1O	7.8*	4.9	4.9	9.5*	5.2	0.0	MsrA conf=-0.2
O=C(OCc1cn(Cc2ccccc2)nn1)N1CCOCC1	/	-0.3	/	/	-1.3	/
CNC(=O)C[C@H]1CC[C@H]2[C@@H](COc3ccc(NC(=O)Nc4ccccc4)cc3C(=O)N2C)O1	/	-5.1	/	/	6.0	/

Screening data as filed in PubChem BioAssay.
